Laboratory results as given in PubChem BioAssay AID1159580 (chemical genetic matrix, 2015).
In all, about 5,500 compounds went through this assay and about 2,000 (36%) were called active. About 18% were inconclusive and are not listed. Cut-off read from the data, not from the text of the source: active = normalized growth mostly below about 0.91 (no sharp cut-off); inconclusive = no clear call, values can overlap the other calls; inactive = mostly above about 0.92. This is one part of the list.

Experiment: chemical genetic growth profiling, strain panel (AID 1159580);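 note: tested at 20 µM; growth read once vehicle control cultures reached saturation at 30 °C; 1 = growth at the plate median or of vehicle wells; lower values mean less growth of the strain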
Details: growth OD
[1] = S. cerevisiae deletion strains, locus YDL101C, strain DUN1, active compounds read low
[2] = S. cerevisiae deletion strains, locus YHR030C, strain SLT2, active compounds read low
[3] = S. cerevisiae deletion strains, locus YAL013W, strain DEP1, active compounds read low
[4] = S. cerevisiae deletion strains, locus YBR229C, strain ROT2, active compounds read low
[5] = S. cerevisiae deletion strains, locus YDR150W, strain NUM1, active compounds read low
[6] = S. cerevisiae deletion strains, locus YEL061C, strain CIN8, active compounds read low
[7] = S. cerevisiae deletion strains, locus YGR078C, strain PAC10, active compounds read low
[8] = S. cerevisiae deletion strains, locus YHR087W, strain rtc3, active compounds read low
[9] = S. cerevisiae deletion strains, locus YJR043C, strain POL32, active compounds read low
[10] = S. cerevisiae deletion strains, locus YJR075W, strain HOC1, active compounds read low
[11] = S. cerevisiae deletion strains, locus YLR039C, strain RIC1, active compounds read low
[12] = S. cerevisiae deletion strains, locus YLR058C, strain SHM2 (second series), active compounds read low
[13] = S. cerevisiae deletion strains, locus YLR085C, strain ARP6, active compounds read low
[14] = S. cerevisiae deletion strains, locus YLR262C, strain YPT6, active compounds read low
[15] = S. cerevisiae deletion strains, locus YML094W, strain GIM5, active compounds read low
[16] = S. cerevisiae deletion strains, locus YMR219W, strain ESC1, active compounds read low
[17] = S. cerevisiae deletion strains, locus YMR263W, strain SAP30, active compounds read low
[18] = S. cerevisiae deletion strains, locus YNL153C, strain GIM3, active compounds read low
[19] = S. cerevisiae deletion strains, locus YNL298W, strain CLA4 (second series), active compounds read low
[20] = S. cerevisiae deletion strains, locus YNL322C, strain KRE1, active compounds read low
[21] = S. cerevisiae deletion strains, locus YNR030W, strain Alg12, active compounds read low
[22] = S. cerevisiae deletion strains, locus YPL055C, strain LGE1, active compounds read low
[23] = S. cerevisiae deletion strains, locus YPL241C, strain CIN2, active compounds read low
[24] = S. cerevisiae deletion strains, locus YPR135W, strain CTF4, active compounds read low
[25] = S. cerevisiae strains, strain wild type, active compounds read low

Measured: normalized growth

N#C/C(=C\c1ccccc1Sc1ccc(Cl)cc1)S(=O)(=O)c1ccccn1
inactive: S. cerevisiae deletion strains, locus YAR019C, strain CDC15, active compounds read low 0.972 | S. cerevisiae deletion strains, locus YBL105C, strain PKC1, active compounds read low 0.968 | S. cerevisiae deletion strains, locus YBR135W, strain CKS1, active compounds read low 0.957 | S. cerevisiae deletion strains, locus YBR136W, strain MEC1, active compounds read low 0.966 | S. cerevisiae deletion strains, locus YBR160W, strain CDC28, active compounds read low 0.973 | S. cerevisiae deletion strains, locus YDL017W, strain CDC7, active compounds read low 0.982 | S. cerevisiae deletion strains, locus YDL028C, strain MPS1, active compounds read low 0.971 | [1] 0.963 | S. cerevisiae deletion strains, locus YDL108W, strain KIN28, active compounds read low 0.962 | S. cerevisiae deletion strains, locus YDL132W, strain cdc53, active compounds read low 0.959 | S. cerevisiae deletion strains, locus YDL214C, strain PRR2, active compounds read low 0.901 | S. cerevisiae deletion strains, locus YDR052C, strain DBF4, active compounds read low 0.98 | S. cerevisiae deletion strains, locus YDR054C, strain cdc34, active compounds read low 0.969 | S. cerevisiae deletion strains, locus YDR226W, strain ADK1, active compounds read low 0.968 | S. cerevisiae deletion strains, locus YDR477W, strain SNF1, active compounds read low 0.873 | S. cerevisiae deletion strains, locus YER123W, strain YCK3, active compounds read low 0.88 | S. cerevisiae deletion strains, locus YER133W, strain GLC7, active compounds read low 0.909 | S. cerevisiae deletion strains, locus YFL009W, strain cdc4, active compounds read low 0.967 | S. cerevisiae deletion strains, locus YFL029C, strain CAK1, active compounds read low 0.968 | S. cerevisiae deletion strains, locus YFR003C, strain YPI1, active compounds read low 0.97 | S. cerevisiae deletion strains, locus YFR019W, strain FAB1, active compounds read low 0.926 | S. cerevisiae deletion strains, locus YFR028C, strain CDC14, active compounds read low 0.962 | S. cerevisiae deletion strains, locus YGR040W, strain KSS1, active compounds read low 0.871 | S. cerevisiae deletion strains, locus YGR052W, strain FMP48, active compounds read low 0.883 | S. cerevisiae deletion strains, locus YGR092W, strain DBF2, active compounds read low 0.772 | [2] 0.858 | S. cerevisiae deletion strains, locus YHR079C, strain IRE1, active compounds read low 0.956 | S. cerevisiae deletion strains, locus YHR082C, strain KSP1, active compounds read low 0.939 | S. cerevisiae deletion strains, locus YHR205W, strain SCH9, active compounds read low 0.872 | S. cerevisiae deletion strains, locus YIL147C, strain SLN1, active compounds read low 0.97 | S. cerevisiae deletion strains, locus YJL095W, strain BCK1, active compounds read low 0.875 | S. cerevisiae deletion strains, locus YJL128C, strain PBS2, active compounds read low 0.925 | S. cerevisiae deletion strains, locus YJL157C, strain FAR1, active compounds read low 0.897 | S. cerevisiae deletion strains, locus YJR016C, strain ILV3, active compounds read low 0.971 | S. cerevisiae deletion strains, locus YJR066W, strain TOR1 (second series), active compounds read low 0.883 | S. cerevisiae deletion strains, locus YJR066W, strain TOR1, active compounds read low 0.938 | S. cerevisiae deletion strains, locus YKL048C, strain ELM1, active compounds read low 0.852 | S. cerevisiae deletion strains, locus YKL067W, strain YNK1, active compounds read low 0.9 | S. cerevisiae deletion strains, locus YKL101W, strain HSL1, active compounds read low 0.875 | S. cerevisiae deletion strains, locus YKL193C, strain SDS22, active compounds read low 0.961 | S. cerevisiae deletion strains, locus YKL203C, strain TOR2, active compounds read low 0.936 | S. cerevisiae deletion strains, locus YLR133W, strain CKI1, active compounds read low 0.889 | S. cerevisiae deletion strains, locus YLR403W, strain SFP1, active compounds read low 0.802 | S. cerevisiae deletion strains, locus YML070W, strain DAK1, active compounds read low 0.886 | S. cerevisiae deletion strains, locus YMR001C, strain CDC5, active compounds read low 0.964 | S. cerevisiae deletion strains, locus YMR205C, strain PFK2 (second series), active compounds read low 0.908 | S. cerevisiae deletion strains, locus YMR277W, strain FCP1, active compounds read low 0.963 | S. cerevisiae deletion strains, locus YNL006W, strain LST8, active compounds read low 0.959 | S. cerevisiae deletion strains, locus YNL020C, strain ARK1, active compounds read low 0.891 | S. cerevisiae deletion strains, locus YNL161W, strain CBK1, active compounds read low 0.968 | S. cerevisiae deletion strains, locus YNL183C, strain NPR1, active compounds read low 0.934 | S. cerevisiae deletion strains, locus YNL207W, strain RIO2, active compounds read low 0.968 | S. cerevisiae deletion strains, locus YNL222W, strain SSU72, active compounds read low 0.959 | S. cerevisiae deletion strains, locus YNL307C, strain MCK1 (second series), active compounds read low 0.877 | S. cerevisiae deletion strains, locus YOL078W, strain AVO1, active compounds read low 0.955 | S. cerevisiae deletion strains, locus YOL136C, strain PFK27, active compounds read low 0.846 | S. cerevisiae deletion strains, locus YOR061W, strain CKA2, active compounds read low 0.851 | S. cerevisiae deletion strains, locus YOR119C, strain RIO1, active compounds read low 0.939 | S. cerevisiae deletion strains, locus YOR231W, strain MKK1, active compounds read low 0.893 | S. cerevisiae deletion strains, locus YOR329C, strain SCD5, active compounds read low 0.969 | S. cerevisiae deletion strains, locus YPL031C, strain PHO85, active compounds read low 0.868 | S. cerevisiae deletion strains, locus YPL153C, strain RAD53, active compounds read low 0.904 | S. cerevisiae deletion strains, locus YPL204W, strain HRR25, active compounds read low 0.83 | S. cerevisiae deletion strains, locus YPL209C, strain IPL1, active compounds read low 0.968 | S. cerevisiae deletion strains, locus YPL256C, strain CLN2, active compounds read low 0.926 | S. cerevisiae deletion strains, locus YPR025C, strain CCL1, active compounds read low 0.961 | S. cerevisiae deletion strains, locus YPR106W, strain ISR1, active compounds read low 0.973 | S. cerevisiae deletion strains, locus YPR111W, strain DBF20, active compounds read low 0.942 | S. cerevisiae deletion strains, strain NNK1, active compounds read low 0.964 | S. cerevisiae deletion strains, strain TSCII, active compounds read low 0.956
active: S. cerevisiae deletion strains, locus YLR113W, strain HOG1, active compounds read low 0.821

CC(=O)OCc1ccc(/C=C(\C#N)S(=O)(=O)c2ccc(Cl)cc2)o1
inactive: [3] 1.01 | [4] 1.01 | [1] 1.01 | [5] 1.06 | [6] 1 | [7] 1.01 | [2] 0.923 | [8] 0.983 | [9] 1.04 | [10] 0.956 | S. cerevisiae deletion strains, locus YKL190W, strain CNB1, active compounds read low 1.02 | [11] 0.992 | [12] 0.996 | [13] 0.923 | [14] 1.01 | [15] 0.993 | [16] 0.993 | [17] 1.06 | S. cerevisiae deletion strains, locus YMR307W, strain GAS1, active compounds read low 0.869 | [18] 1.03 | [19] 1.01 | [20] 0.985 | [21] 0.985 | [22] 1.13 | [23] 0.98 | [24] 0.966 | [25] 1.02

CC(=O)/C(=C\Nc1ncccn1)S(=O)(=O)c1ccc(Cl)cc1
inactive: [3] 1.01 | [4] 1 | S. cerevisiae deletion strains, locus YCL061C, strain MRC1, active compounds read low 1 | [1] 1.01 | [5] 0.977 | [6] 1 | [7] 1 | S. cerevisiae deletion strains, locus YGR229C, strain SMI1, active compounds read low 1 | [2] 0.822 | [8] 0.98 | S. cerevisiae deletion strains, locus YJL187C, strain SWE1, active compounds read low 1 | [9] 1.05 | [10] 0.941 | [11] 0.927 | [12] 0.993 | [13] 0.918 | [14] 0.89 | [15] 0.97 | [16] 0.998 | [17] 0.987 | S. cerevisiae deletion strains, locus YNL128W, strain TEP1, active compounds read low 1.01 | [18] 1.01 | [19] 0.954 | [20] 0.946 | [21] 0.975 | [22] 0.925 | [23] 0.98 | [24] 0.9 | [25] 1
